Screening data from PubChem BioAssay.
hgDAF12 agonist: hgDAF-12 agonism, primary luciferase screen; HEK293 GAL4-hgDAF12 UAS-luciferase reporter, agonist luminescence; normalized to butyrate control; activation, % at 6.8 µM; 370,000 compounds, 1.8% hits;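 active = activation above a cutoff set at the mean of all screened compounds plus 3 SD, cut at about 10% in these data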;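 note: 0% = DMSO wells and 100% = sodium butyrate wells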
ssDAF-12 act: activates DAF-12 receptor from parasite S. stercoralis; 370,000 compounds, 1% hits; activation, % at 6.8 µM; HEK293 ssDAF-12/GRIP1 lit1-tk-luc reporter, luminescence; % of 3 µM dafachronic acid response;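 active = activation above the mean over all tested compounds plus 3 SD, cut at about 0.9% in these data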;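 note: 0% = DMSO-only wells and 100% = 3 µM delta7-dafachronic acid wells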
hcDAF-12 act: activators of H. contortus DAF-12 nuclear receptor; 370,000 compounds, 1.4% hits; AID 652067; activation, % at 6.8 µM; HEK293 hcDAF-12 lit1-tk-luc reporter, luminescence; 0% DMSO, 100% Δ7-dafachronic acid;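 active = activation above the mean of all tested compounds plus 3 SD, cut at about 5.5% in these data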;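 note: 100% = response to 3 µM Δ7-dafachronic acid high control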
DAX1 inh-1: DAX1 (NR0B1) inhibition, primary screen; HEK293T StAR-luciferase reporter, SF-1/DAX-1 repression relief; inhibition, % at 6.8 µM; 370,000 compounds, 1.1% hits; AID 652010;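 active = inhibition above the mean over all tested compounds plus 3 SD, cut at about 3.6% in these data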;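 note: 0% = DAX-1 cells with DMSO and 100% = cells lacking DAX-1 with DMSO; higher inhibition means more luminescence from relief of DAX-1 repression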
DAX1 inh-2: inhibits human nuclear receptor DAX1 | inhibition, % at 6.75 µM | HEK293 Gal4-DAX1 luciferase reporter, luminescence | 340,000 compounds, 0.99% hits;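 active = inhibition above the mean over all tested compounds plus 3 SD, cut at about 4.2% in these data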;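 note: 0% = DAX1-transfected cells with DMSO and 100% = empty-vector control cells with DMSO; inhibition shows as a rise in luminescence from relieved DAX1 repression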
Target sequence (P51843 207-470 limits assumed): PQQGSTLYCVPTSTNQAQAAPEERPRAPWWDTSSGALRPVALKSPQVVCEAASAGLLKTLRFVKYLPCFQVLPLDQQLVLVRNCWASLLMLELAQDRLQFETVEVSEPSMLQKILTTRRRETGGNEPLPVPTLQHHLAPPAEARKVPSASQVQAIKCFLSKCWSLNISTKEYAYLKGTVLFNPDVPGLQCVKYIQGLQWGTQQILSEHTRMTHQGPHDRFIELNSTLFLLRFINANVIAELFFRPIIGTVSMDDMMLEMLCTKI
LXRb hcDAF ctr: counter-screen for hcDAF-12 agonists: agonists of human LXR-beta; shares compounds with hcDAF-12 act; HEK293 Gal4-LXR tk-luc reporter, luminescence, 24 h; normalized: DMSO 0%, positive control 100%; activation, % at 6.8 µM; 3,400 tested, under 10 active;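 active = mean percent activation of the reporter above a cutoff set as the average over tested compounds plus their standard deviation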
Target sequence (P55055 whole entry, looked up, the tested form may be a part): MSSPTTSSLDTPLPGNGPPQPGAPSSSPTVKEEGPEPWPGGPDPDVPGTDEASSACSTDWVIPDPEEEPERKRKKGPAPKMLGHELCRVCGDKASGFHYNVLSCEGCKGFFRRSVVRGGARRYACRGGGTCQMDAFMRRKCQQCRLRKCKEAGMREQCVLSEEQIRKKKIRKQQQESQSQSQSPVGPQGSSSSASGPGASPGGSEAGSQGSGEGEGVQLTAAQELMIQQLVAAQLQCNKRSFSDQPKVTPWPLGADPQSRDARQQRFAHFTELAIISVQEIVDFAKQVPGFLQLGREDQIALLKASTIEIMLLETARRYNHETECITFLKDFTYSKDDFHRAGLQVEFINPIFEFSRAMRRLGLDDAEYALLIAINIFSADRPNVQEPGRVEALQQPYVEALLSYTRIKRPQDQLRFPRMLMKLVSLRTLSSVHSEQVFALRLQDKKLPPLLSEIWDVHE
hcDAF12 ag: confirmation of H. contortus DAF-12 agonists | shares compounds with hcDAF-12 act | HEK293 hcDAF-12 lit1-tk-luc reporter, luminescence; % of Δ7-dafachronic acid response | activation, % at 6.8 µM | 3,400 compounds, 61% hits | AID 743032;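 active = mean activation across triplicate tests above the threshold derived from the earlier primary screen, cut at about 5.5% in these data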;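 note: 0% = DMSO only wells and 100% = 3 µM Δ7-dafachronic acid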
hgDAF12 conf: confirmation of H. glycines DAF-12 agonists; HEK293 GAL4-hgDAF12 luciferase reporter, agonist mode; percent of butyrate response; 3,300 compounds, 80% hits; shares compounds with hgDAF12 agonist; activation, % at 6.8 µM; AID 743050;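 active = mean activation over triplicate wells above the hit cutoff derived from the earlier primary screen, cut at about 11% in these data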;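 note: 0% = DMSO low control and 100% = 2 mM sodium butyrate high control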
LXR ag 2: activates human LXR-beta, counter-screen for DAF-12 agonists; shares compounds with hgDAF12 agonist; HEK293 Gal4-LXR luciferase reporter, 24 h; activation, % at 6.8 µM; 3,300 tested, under 10 active; AID 743051;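 active = mean activation of the triplicate above a set limit carried over from the primary screen, none filed active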
Active calls of the source: *; nt = no result shown. Hits are enriched below; roughly 4.1% of the tested compounds scored in any of these assays.

SMILES	hgDAF12 agonist	ssDAF-12 act	hcDAF-12 act	DAX1 inh-1	DAX1 inh-2	LXRb hcDAF ctr	hcDAF12 ag	hgDAF12 conf	LXR ag 2
O=C(Nc1nc2ccccc2[nH]1)c1ccccc1OC(F)F	14.1*	0.8	12.6*	2.9	-1.8	1.7	14.3*	14.4*	0.8
C(=NOCc1ccccc1)c1ccncc1	4.3	-1.1	1.5	0.8	0.6	nt	nt	nt	nt
COc1ccc(-n2c(=S)[nH]c3cc(C(=O)NCc4ccco4)ccc3c2=O)cc1OC	-0.7	-0.7	-0.8	0.4	0.2	nt	nt	nt	nt
O=C(Cc1ccccc1)NC1CCCc2c1cnn2-c1ccc(F)cc1F (stereo not drawn)	0.5	-2.1	-3.1	nt	nt	nt	nt	nt	nt
O=C(Nc1ccc(O)cc1)c1c(O)c2c([nH]c1=O)CCCC2	14.2*	0.7	4.9	3.7*	1.3	nt	nt	13.3*	0.9
Cc1ccc(-c2nc3nc4ccccc4nc3n2Cc2ccco2)cc1	16.2*	1.4*	10.8*	5.1*	1.5	1.3	8.8*	13.9*	0.9
COc1cccc(/C=C2\CC3(OC(=O)c4ccc(Cl)cc4)CCCN2C3)c1 (stereo not drawn)	3.5	-0.5	3.2	0.0	nt	nt	nt	nt	nt
Cc1ccnc(Nc2nc3ccccc3o2)n1	20.9*	0.1	10.2*	6.5*	0.3	1.0	6.6*	9.9	0.8
Oc1ccc(/C=N/Nc2cccc(Cl)n2)c(O)c1	14.2*	2.2*	10.1*	1.5	6.3*	0.9	2.4	19.1*	0.6
Clc1ccc(-c2nc3nc4ccccc4nc3n2Cc2ccco2)cc1	14.1*	1.1*	8.4*	3.1	3.5	0.6	5.8*	7.3	0.2
CC(C)n1c(=O)c2ccccc2n1CC(=O)N1CCOCC1	-2.3	-0.8	0.7	1.2	nt	nt	nt	nt	nt
COc1ccc(Cc2c(-c3ccc(Cl)cc3)nc3c(C)cc(Br)cn23)c(C)c1	4.1	0.3	5.5	0.5	nt	nt	nt	nt	nt
CC(C)c1ccc2nc(NC(=O)C3CC3)sc2c1	22.1*	-0.2	7.0*	3.1	3.9	1.1	2.6	17.0*	0.6
C/C(N)=C(/C#N)C(=O)CSc1nc2ccc(C)cc2[nH]1	17.2*	1.4*	10.7*	4.3*	2.2	1.0	7.1*	16.2*	1.1
CCCS(=O)(=O)Nc1cccc(-c2nc3cccnc3s2)c1	5.7	-1.4	0.7	0.3	0.0	nt	nt	nt	nt
CC12COC3(C(=O)Nc4ccc5ccccc5c4)CC1CCC32C (stereo not drawn)	19.1*	1.9*	7.3*	2.1	1.9	0.8	6.9*	15.8*	0.3
O=C(NCc1ccco1)O[C@H]1CC[C@@]23CCCN2C(=O)CCC[C@H]3C1	2.6	-1.6	2.1	nt	nt	nt	nt	nt	nt
Cc1cc(N2CCOc3ccccc32)nc2ccccc12	-2.4	-1.9	-0.6	nt	nt	nt	nt	nt	nt
Cc1ccc2c(c1)N=C(c1ccccc1)CC(C(Cl)Cl)=N2	13.6*	1.8*	15.3*	1.9	-1.4	0.8	8.1*	19.1*	1.0
O=C(Nc1nccs1)c1ccc(-c2ccc(Cl)cc2)o1	16.6*	1.3*	6.6*	4.3*	4.6*	1.6	3.8	21.5*	1.3
COc1ccc(CN2C(=O)CSCCC2(C)c2nnnn2-c2c(C)cccc2C)cc1 (stereo not drawn)	-1.4	-0.7	-2.1	-0.9	nt	nt	nt	nt	nt
Cc1sc(NC(=O)c2ccco2)nc1-c1ccccc1	14.4*	0.6	7.8*	2.6	3.9	1.4	7.9*	18.0*	0.8
Cc1c(C(O)(c2ccccc2)c2ccccc2)[n+]2ccccc2n1C	-2.1	-1.3	-1.4	nt	nt	nt	nt	nt	nt
Cc1cc(=O)[nH]c(SCc2ccccc2)n1	-1.8	-1.5	1.0	-0.4	0.0	nt	nt	nt	nt
Cc1cccc(-c2cccc3c4c([nH]c23)[C@@H]2C[C@H](N(C)C(=O)c3ccccc3C)[C@H]([C@H](C)O)C(=O)N2CC4)c1	-1.1	-1.4	-2.3	-0.1	nt	nt	nt	nt	nt
SMILES	hgDAF12 agonist	ssDAF-12 act	hcDAF-12 act	DAX1 inh-1	DAX1 inh-2	LXRb hcDAF ctr	hcDAF12 ag	hgDAF12 conf	LXR ag 2
Cc1ccc2c(c1)Oc1ccc(NC(=O)CCl)cc1C(=O)N2	-12.5	-1.4	-5.9	-4.0	-3.6	nt	nt	nt	nt
Cc1ccc(C)c2nc3sc(C(=O)N4CCOCC4)c(N)c3cc12	21.1*	0.1	3.1	0.1	0.0	nt	nt	11.3*	0.5
Cc1ccsc1C(=O)Nc1nc2ccccc2[nH]1	16.9*	1.1*	10.3*	4.5*	-2.2	1.4	10.2*	17.3*	1.0
O=C(NC1CCCCCC1)c1cc2ccccc2oc1=O	13.3*	0.9*	7.5*	4.0*	0.9	1.3	2.8	15.7*	0.9
COC(=O)C1C(=O)c2c([nH]c(C(=O)OCCOC(C)C)c2C)CC1C (stereo not drawn)	4.3	-0.6	0.4	-0.4	nt	nt	nt	nt	nt
COc1cc([N+](=O)[O-])ccc1NC(=O)Nc1ccc2c(c1)OCCO2	0.8	-1.8	-2.9	-0.3	0.2	nt	nt	nt	nt
COc1ccc(NC(=O)C(CCCCNC(=O)OC(C)(C)C)NC2(C(=O)NCCc3c[nH]c4ccccc34)CCCCC2)cc1 (stereo not drawn)	-3.1	-2.0	-1.5	nt	nt	nt	nt	nt	nt
Cc1cccc(NC(=O)NN(C(=O)c2ccccc2Cl)C(C)(C)C)c1	13.4*	-1.2	-0.8	-0.7	nt	nt	nt	2.2	0.0
COC(=O)[C@]12C[C@H](CC(=O)NCC34CC5CC(CC(C5)C3)C4)C(=O)N(CCc3ccc(OC)c(OC)c3)C1=C[C@H](C(C)(C)C)O[C@@H]2C	-2.0	-1.7	-1.9	-1.9	nt	nt	nt	nt	nt
CCCOc1ccc(-c2nc(OC)c3ccccc3n2)cc1	17.4*	2.6*	15.9*	4.1*	1.4	-0.2	3.9	3.5	0.1
C=CCN1[C@@H](C)COc2cccc(N3CCCC3)c2S1(=O)=O	3.1	-1.1	-2.5	-0.4	nt	nt	nt	nt	nt
Cc1ccc(OC2CCN(C(=O)[C@H]3O[C@@H](n4ccc(=O)[nH]c4=O)[C@H](O)[C@@H]3O)CC2)cc1	1.6	-2.0	-1.1	-0.6	nt	nt	nt	nt	nt
CC(OC(=O)Cc1n[nH]c(=O)c2ccccc12)C(=O)N(C)c1ccccc1 (stereo not drawn)	1.8	-0.9	-1.7	-0.8	1.5	nt	nt	nt	nt
O=C(Nc1ccccc1C(=O)Nc1ccccc1)c1ccccc1Br	-1.0	-0.5	-0.3	-0.6	0.2	nt	nt	nt	nt
CCOC(=O)C1(Cc2ccccc2Cl)CCN(C(=O)c2cnccn2)CC1	16.2*	-0.2	0.9	2.4	1.9	nt	nt	11.0*	0.3
COc1ccc(-n2c(O)c(/C=N/NS(=O)(=O)c3ccc(C)c([N+](=O)[O-])c3)c3ccccc3c2=O)cc1OC	0.1	-1.0	-0.2	0.0	0.0	nt	nt	nt	nt
Nc1cccn2c(-c3ccc(Cl)cc3)cnc12	16.3*	0.8	7.4*	2.9	1.9	1.3	10.1*	17.8*	0.6
